These results are taken from PubChem BioAssay (NCATS).

Records with an inconclusive call do not appear. A number with no mark means an inactive call. Activity calls are given as the source filed them. The call rests on the fitted dose curve; in most records, active means well fitted curve in the direction sought with a large enough effect; inconclusive means small, poorly fitted or top-dose-only effect, or another doubt; inactive means no such curve, though single readings can be large; an effect the other way counts as inactive or inconclusive.

The target in assay [1] is Rap guanine nucleotide exchange factor 3 (Homo sapiens) (UniProt O95398). In words: Confirmatory qHTS for antagonist of cAMP-regulated guanine nucleotide exchange factor 3 (EPAC1) (AID 1645880). Further: nearly all actives have a fitted effect of over 55% in size. Further: potency means the concentration at half of the fitted maximal effect. Put shortly:
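Released BODIPY-GDP fluoresces less than Rap1-bound BODIPY-GDP; the signal is followed at 480/540 nm at 5-min intervals over 30 min, after 5 min at room temperature. Reactions contain 100 nM EPAC1, 250 nM RAP1B-BODIPY-GDP and 50 uM GDP; results are normalized to ATA and DMSO.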
On the technique in general: In qHTS, concentration-response curves come from the screen itself.

Assay [2] shares this target. The assay can be described thus: Confirmatory qHTS for agonist of cAMP-regulated guanine nucleotide exchange factor 3 (EPAC1) (AID 1645881). Further: nearly all actives have a fitted effect of over 75% in size. Further: potency means the concentration at half of the fitted maximal effect.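 On activation: EPAC1 catalysed release of BODIPY-GDP from Rap1B seen as fluorescence loss; 100% = effect of cAMP agonist control.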
The target of assay [3] is Rap guanine nucleotide exchange factor 4 (Homo sapiens) (UniProt Q8WZA2). In words: Confirmatory qHTS for agonist of cAMP-regulated guanine nucleotide exchange factor 4 (EPAC2) (AID 1645884).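 Further: nucleotide exchange releases bodipy-GDP from Rap1 and this lowers its fluorescence; nearly all actives have a fitted effect of over 65% in size.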 Further: potency means the concentration at half of the fitted maximal effect. On activation: on the % scale 0 is the no-effect control and ±100 the full control effect.
Assay [4] has the same target. In words: Confirmatory qHTS for antagonist of cAMP-regulated guanine nucleotide exchange factor 4 (EPAC2) (AID 1645885). Further: nearly all actives have a fitted effect of over 25% in size. Further: potency means the concentration at half of the fitted maximal effect. On activity change, negative = inhibition: on the % scale 0 is the no-effect control and ±100 the full control effect.
The target in assay [5] is Rap guanine nucleotide exchange factor 3 (Homo sapiens) (UniProt O95398). In words: Counterscreen qHTS for antagonist of cAMP-regulated guanine nucleotide exchange factor 3 (EPAC1) (AID 1645888). Further: % of control where 0% means no effect. Put shortly: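 Measured: fluorescence of BODIPY-GDP bound to Rap1B, which falls as exchange proceeds. Conditions include 50 uM competing GDP, 5 and 30 min reads, and a later cAMP challenge for antagonist detection.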
On the technique in general: Counterscreens check selectivity or assay interference.

Chain of Rap guanine nucleotide exchange factor 4 (Homo sapiens) (Q8WZA2 whole entry, looked up): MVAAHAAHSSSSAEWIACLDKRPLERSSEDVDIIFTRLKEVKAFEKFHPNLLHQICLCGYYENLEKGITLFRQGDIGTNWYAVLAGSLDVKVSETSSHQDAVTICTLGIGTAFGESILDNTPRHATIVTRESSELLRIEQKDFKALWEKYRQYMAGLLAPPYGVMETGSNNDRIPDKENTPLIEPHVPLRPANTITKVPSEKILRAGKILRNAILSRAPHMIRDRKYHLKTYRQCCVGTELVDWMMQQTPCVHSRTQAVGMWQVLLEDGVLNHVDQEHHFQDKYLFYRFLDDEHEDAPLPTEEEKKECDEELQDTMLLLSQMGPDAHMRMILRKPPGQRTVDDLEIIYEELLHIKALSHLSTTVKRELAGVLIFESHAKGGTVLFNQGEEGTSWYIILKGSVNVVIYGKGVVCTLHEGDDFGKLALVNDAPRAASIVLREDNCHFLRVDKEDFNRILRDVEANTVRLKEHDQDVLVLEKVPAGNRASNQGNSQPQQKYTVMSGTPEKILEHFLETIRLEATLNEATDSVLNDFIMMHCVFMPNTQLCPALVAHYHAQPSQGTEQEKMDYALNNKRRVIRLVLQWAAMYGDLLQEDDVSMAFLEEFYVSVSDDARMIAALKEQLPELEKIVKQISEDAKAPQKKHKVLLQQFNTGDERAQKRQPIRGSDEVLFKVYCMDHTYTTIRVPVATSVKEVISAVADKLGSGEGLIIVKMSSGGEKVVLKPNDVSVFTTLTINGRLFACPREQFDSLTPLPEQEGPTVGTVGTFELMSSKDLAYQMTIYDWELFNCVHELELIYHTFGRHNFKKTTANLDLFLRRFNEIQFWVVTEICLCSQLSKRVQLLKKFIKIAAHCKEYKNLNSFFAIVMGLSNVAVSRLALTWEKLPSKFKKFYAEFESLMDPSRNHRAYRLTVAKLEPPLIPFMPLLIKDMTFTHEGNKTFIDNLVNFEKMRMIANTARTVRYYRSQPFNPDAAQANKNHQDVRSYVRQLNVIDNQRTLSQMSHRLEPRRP
Chain of Rap guanine nucleotide exchange factor 3 (Homo sapiens) (O95398 whole entry, looked up): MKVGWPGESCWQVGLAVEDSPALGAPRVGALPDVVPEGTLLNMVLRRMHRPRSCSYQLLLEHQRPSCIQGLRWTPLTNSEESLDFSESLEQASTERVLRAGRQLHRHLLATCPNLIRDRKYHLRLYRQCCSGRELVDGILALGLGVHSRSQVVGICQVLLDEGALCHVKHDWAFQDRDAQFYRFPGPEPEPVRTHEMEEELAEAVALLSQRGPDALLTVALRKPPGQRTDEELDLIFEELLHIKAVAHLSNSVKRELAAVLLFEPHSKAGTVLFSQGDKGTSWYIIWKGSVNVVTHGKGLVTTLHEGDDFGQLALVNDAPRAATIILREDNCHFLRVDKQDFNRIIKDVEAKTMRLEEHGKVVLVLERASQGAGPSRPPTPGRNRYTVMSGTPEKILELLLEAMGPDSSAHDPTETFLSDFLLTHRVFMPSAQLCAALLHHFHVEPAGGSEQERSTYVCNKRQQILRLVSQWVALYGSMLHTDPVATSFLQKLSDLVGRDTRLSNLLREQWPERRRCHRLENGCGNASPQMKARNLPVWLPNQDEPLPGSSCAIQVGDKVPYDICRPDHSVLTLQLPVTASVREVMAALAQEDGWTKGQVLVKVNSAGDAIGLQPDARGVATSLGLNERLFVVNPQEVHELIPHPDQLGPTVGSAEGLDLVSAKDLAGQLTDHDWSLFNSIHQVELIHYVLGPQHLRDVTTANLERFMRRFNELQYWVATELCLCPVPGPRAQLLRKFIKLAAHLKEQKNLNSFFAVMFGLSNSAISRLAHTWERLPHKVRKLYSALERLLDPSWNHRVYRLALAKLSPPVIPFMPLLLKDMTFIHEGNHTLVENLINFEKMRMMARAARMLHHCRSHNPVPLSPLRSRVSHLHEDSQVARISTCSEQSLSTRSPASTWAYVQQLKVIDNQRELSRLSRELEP

Regarding `CCOc1ccc(NC(=O)CN(C)C(=O)c2cc(C3CC3)nn2-c2ccccc2)cc1OCC`, the Potency result in assay [1], in assay [2], in assay [3], in assay [4] and in assay [5] was “inactive” throughout.
Take `Cc1ccc(NC(=O)C2CCN(S(=O)(=O)c3ccc4c(c3)OCCCO4)CC2)nc1`: the Potency entry in assay [1], in assay [2] and in assay [4] was “inactive” in each case. Moreover, in assay [3], the activation is 6.5% [at 17.1 µM, percent relative to cAMP agonist control]. Also, the activity change, negative = inhibition in assay [5] is 13.4% [at 30.8 µM].
With `CC(=NNC(=O)c1ccccc1N)c1ccccc1O`, the Potency in assay [1] is 2.51 µM (active). For the same compound, the Potency result in assay [2] and in assay [4] was “inactive” each time. Further, the activation in assay [3] is 0.484% [at 17.1 µM, percent relative to cAMP agonist control]. Besides, the activity change, negative = inhibition in assay [5] was -1.34% [at 30.8 µM].
On to `C=CCc1c(C)c(C#N)c2nc3ccccc3n2c1N1CCCCC1`, for which the Potency entry in assay [1], in assay [2], in assay [3], in assay [4] and in assay [5] was “inactive” in each case.
Consider `COC(=O)CSc1nc2sc3c(c2c(=O)n1-c1ccc(OC)cc1)CCN(C)C3`, for which the Potency entry in assay [1], in assay [2], in assay [3], in assay [4] and in assay [5] was “inactive” throughout.
Consider `COC(=O)c1c(NC(=O)c2c(OC)cccc2OC)sc2c1CCCC2`, for which the Potency entry in assay [1], in assay [2], in assay [3], in assay [4] and in assay [5] was “inactive” in each case.
Regarding `CCCCCNC(=O)C(c1cc2ccccc2o1)n1c(=O)c(-c2ccco2)nc2ccccc21` (stereo not given), the figures for the Potency in assay [1] and in assay [4] were 16.9 µM (active) and 10.7 µM (active), respectively. Moreover, the Potency result in assay [2], in assay [3] and in assay [5] was “inactive” in each case.
In the case of `CCc1ccc(S(=O)(=O)/N=C2\C=C(Nc3cccc(C(=O)O)c3)C(=O)c3ccccc32)cc1`, the Potency is 37.9 µM (active) in assay [1] and 0.379 µM (active) in assay [4]. Moreover, the Potency entry in assay [2], in assay [3] and in assay [5] was “inactive” in each case.
`COc1ccc2c(c1)CC/C(=C\Nc1ccc3c(c1)OCO3)C2=O`: the Potency result in assay [1], in assay [4] and in assay [5] was “inactive” throughout. Further, the Potency was 112 µM (active) in assay [2] and 100 µM (active) in assay [3].
In the case of `Oc1ccc(NCc2ccccc2OCc2ccc(Cl)cc2)cc1`, the Potency in assay [1] was 75.7 µM (active). Also, the Potency result in assay [2], in assay [3], in assay [4] and in assay [5] was “inactive” each time.
As for `Cc1ccc(C(=O)NCCCNC(=O)c2ccco2)cn1`, the Potency result in assay [1], in assay [2], in assay [3], in assay [4] and in assay [5] was “inactive” throughout.
For the compound `Cc1ccc(-c2cc3ccccc3nc2N2CCOCC2)cc1`, the Potency entry in assay [1], in assay [2], in assay [3], in assay [4] and in assay [5] was “inactive” each time.
`Cc1ccc(C(=O)Nc2ccccc2Oc2ccccc2)o1`: the Potency result in assay [1], in assay [2] and in assay [4] was “inactive” throughout. Moreover, the activation in assay [3] was 4.96% [at 17.1 µM, percent relative to cAMP agonist control]. Also, the activity change, negative = inhibition in assay [5] was 1.6% [at 30.8 µM].
`CCNC(=O)COc1ccc(/C=C2\COc3ccccc3C2=O)cc1OC`: the Potency entry in assay [1], in assay [2] and in assay [4] was “inactive” throughout. The activation in assay [3] is 4.45% [at 17.1 µM, percent relative to cAMP agonist control]. Moreover, the activity change, negative = inhibition in assay [5] is 0.373% [at 30.8 µM].
For `Cc1c(NC(=O)/C=C/c2cn(-c3ccccc3)nc2-c2ccccc2)c(=O)n(-c2ccccc2)n1C`, the Potency entry in assay [1], in assay [2] and in assay [4] was “inactive” in each case. Besides, the activation in assay [3] was 0% [at 17.1 µM, percent relative to cAMP agonist control]. For the same compound, the activity change, negative = inhibition in assay [5] is -4.59% [at 30.8 µM].
Take `O=C(CCN1C(=O)S/C(=C\c2ccccc2)C1=O)Nc1ccc(S(=O)(=O)Nc2nccs2)cc1`: the Potency in assay [1] is 39.8 µM (active). In addition, the Potency entry in assay [2] and in assay [4] was “inactive” in each case. In assay [3], the activation is 1.67% [at 17.1 µM, percent relative to cAMP agonist control]. Besides, in assay [5], the activity change, negative = inhibition was -0.356% [at 30.8 µM].
Consider `Cc1ccc(C)c(-c2ccc(=O)n(Cc3cccc(Br)c3)n2)c1`, for which the Potency entry in assay [1], in assay [2], in assay [3] and in assay [5] was “inactive” each time. In addition, the Potency in assay [4] is 19 µM (active).
Turning to `CCCc1cc(=O)[nH]c(SCC(=O)Nc2sc3c(c2C#N)CCC(C)C3)n1` (stereo not given), the Potency in assay [1] was 89.1 µM (active); in assay [4], 0.135 µM (active). Besides, in assay [2], the Potency result is “inactive”. Besides, the activation in assay [3] was 4.56% [at 17.1 µM, percent relative to cAMP agonist control]. In assay [5], the activity change, negative = inhibition was -6.17% [at 30.8 µM].
In the case of `COC(=O)c1[nH]c2cc(C)ccc2c1NC(=O)CN1CCCc2ccccc21`, the Potency result in assay [1], in assay [2], in assay [3], in assay [4] and in assay [5] was “inactive” each time.
Take `COC(=O)c1cc2oc(C)cc2n1Cc1cccc(Cl)c1`: the Potency result in assay [1], in assay [2], in assay [3], in assay [4] and in assay [5] was “inactive” in each case.
For the compound `CN(C)C(CNS(=O)(=O)c1ccc(Cl)cc1)c1cccnc1` (stereo not given), the Potency result in assay [1], in assay [2], in assay [3], in assay [4] and in assay [5] was “inactive” each time.
In the case of `CC(C)CNC(=O)c1c(-c2ccccc2)c(-c2ccccc2)nn(C)c1=O`, the Potency result in assay [1], in assay [2], in assay [3] and in assay [5] was “inactive” throughout. For the same compound, the outcome in assay [4] was “inactive [at 12.7 µM]”.
